Experimental data taken from PubChem BioAssay (NCATS).
Results filed as inconclusive are left out. A call without a number means that no potency is given here. Active and inactive are the calls of the source. Calls come from the whole dose curve; as a rule, active = well fitted inhibition curve with a large enough effect; inconclusive = small, poorly fitted or top-dose-only effect; inactive = flat fitted curve, though single readings scatter.

Assay: P-glycoprotein substrates identified in KB-8-5-11 adenocarcinoma cell line, qHTS therapeutic library screen (AID 1346987); note: nearly all actives have a fitted effect of over 65% in size
Conditions: KB-8-5-11 (P-gp overexpressing) viability, CellTiter-Glo, 72 h; series mostly up to 44.5 µM
How it was run: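 Compounds are pinned in dose-response onto KB-8-5-11 cells (500 cells/well, colchicine-free medium) and left 72 h at 37 degree C. CellTiter-Glo luminescence then yields AC50 values.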

Question: Which Potency does the source give for `CC(C)(O)C1CC=C(C(=O)OCC2OC(Oc3c(O)cc(C(=O)O)cc3O)C(O)C(O)C2O)CC1` (stereo not drawn) here?
Answer: inactive

Question: Which Potency does the source give for `O=C(O)c1ccc(CCCc2ccc(OCCc3ccc(F)cc3)cc2)o1` here?
Answer: inactive

Question: With `O=C(CCO[C@@H]1O[C@H](CO)[C@@H](O)[C@H](O)[C@H]1O)c1ccc(O)cc1` as the molecule, how does the Potency read?
Answer: inactive

Question: With `CC(C)(O)c1ccc2c(c1)C(O)CC1C(C)(C(=O)O)CCCC21C` (stereo not drawn) as the molecule, how does the Potency read?
Answer: inactive

Question: With `CN[C@@H]1[C@@H](O)[C@@H](O[C@@H]2[C@@H](O)[C@H](O[C@H]3O[C@H](CN)[C@@H](O)[C@H](O)[C@H]3O)[C@@H](N)C[C@H]2NC(=O)[C@@H](O)CN)OC[C@]1(C)O` as the molecule, how does the Potency read?
Answer: inactive

Question: With `N[C@@H](CC(=O)N1CCn2c(nnc2C(F)(F)F)C1)Cc1[nH]nc2c(F)c(F)ccc12` as the molecule, how does the Potency read?
Answer: inactive

Question: Which Potency does the source give for `COc1ccc2c(c1)OC[C@]1(O)c3cc4c(cc3O[C@H]21)OCO4` here?
Answer: inactive

Question: With `C=CC(C)(O)CC/C=C(/C)C(=O)OC1C(OC2OCC(OC3OC(CO)C(O)C(O)C3O)C(OC3OCC(O)C(OC4OC(C)C(O)C(O)C4O)C3O)C2O)COC(OC(=O)C23CCC(C)(C)CC2C2=CCC4C5(C)CCC(OC6OC(CO)C(OC7OC(CO)C(O)C(OC8OCC(O)C(O)C8O)C7O)C(O)C6O)C(C)(C)C5CCC4(C)C2(C)CC3O)C1O` (stereo not drawn) as the molecule, how does the activity change, negative = cytotoxicity read?
Answer: -0.997% [at 5.11 µM] (inactive)

Question: For `CCN[C@@H]1C[C@H](N)[C@@H](O[C@H]2OC(CN)=CC[C@H]2N)[C@H](O)[C@H]1O[C@H]1OC[C@](C)(O)[C@H](NC)[C@H]1O`, which Potency is on record?
Answer: inactive

Question: For `CC(C)(OC1OC(CO)C(O)C(O)C1O)C1CCC(O)(CO)C2CC(O)C(C)(O)C2C1` (stereo not drawn), which Potency is on record?
Answer: inactive

Question: Which Potency does the source give for `C=C1[C@@H]2CC[C@@]3(C)[C@H](c4ccoc4)OC(=O)C[C@]13O[C@H]1CC(=O)C(C)(C)[C@H](CC(=O)OC)[C@]12C` here?
Answer: inactive

Question: With `Nc1nonc1C(=Nc1ccc(F)c(Cl)c1)NO` as the molecule, how does the Potency read?
Answer: inactive

Question: For `C=C(NC(=O)C(=C)NC(=O)c1csc(C2=N[C@@H]3c4csc(n4)[C@H]4NC(=O)c5csc(n5)[C@H]([C@](C)(O)[C@@H](C)O)NC(=O)[C@H]5CSC(=N5)C(=CC)NC(=O)C([C@@H](C)O)NC(=O)c5csc(n5)[C@]3(CC2)NC(=O)[C@H](C)NC(=O)C(=C)NC(=O)[C@H](C)NC(=O)C([C@@H](C)CC)NC2C=Cc3c([C@H](C)O)cc(nc3C2O)C(=O)O[C@@H]4C)n1)C(N)=O` (stereo partly drawn), which Potency is on record?
Answer: inactive

Question: Which Potency does the source give for `CC(=O)OCC(=O)[C@@]1(O)CC[C@H]2[C@@H]3C[C@H](C)C4=CC(=O)C=C[C@]4(C)[C@H]3[C@@H](O)C[C@@]21C` here?
Answer: inactive

Question: Which Potency does the source give for `C[C@@H]1O[C@@H](O[C@H]2[C@H](OC(C#N)c3ccc(O)cc3)O[C@H](CO)[C@@H](O)[C@@H]2O)[C@H](O)[C@H](O)[C@H]1O` (stereo partly drawn) here?
Answer: inactive

Question: Which Potency does the source give for `CCOc1nc2cccc(C(=O)O)c2n1Cc1ccc(-c2ccccc2-c2noc(=O)[nH]2)cc1` here?
Answer: inactive

Question: With `CC(=O)N[C@H]1CCN(c2ccc(C3=NOC(CN[S+](=O)([O-])C(C)C)C3)cc2F)C1` (stereo partly drawn) as the molecule, how does the Potency read?
Answer: inactive

Question: Which Potency does the source give for `CC1C/C=C/C=C\CCCCC(O)C/C=C/C(=O)O1` (stereo not drawn) here?
Answer: inactive

Question: With `CCc1cc2c(=O)c(-c3nc4ccccc4s3)coc2c(CN2CCCCC2)c1O` as the molecule, how does the Potency read?
Answer: inactive

Question: With `CC1(C)CCCC2(C)C(CO)C3CCC2C31` (stereo not drawn) as the molecule, how does the Potency read?
Answer: inactive

Question: Which Potency does the source give for `CC1(C)C(=O)C(C)(C)c2cc(C(=O)Nc3ccc(C(=O)O)cc3)ccc21` here?
Answer: inactive

Question: For `COc1ccc(C(OC2OC(CO)C(O)C(O)C2O)C(C)O)cc1` (stereo not drawn), which Potency is on record?
Answer: inactive

Question: Which Potency does the source give for `CC(=O)O[C@]1(C(C)=O)CC[C@H]2[C@@H]3CCC4=CC(=O)CC[C@]4(C)[C@@]3(F)[C@@H](O)C[C@@]21C` here?
Answer: inactive

Question: With `CC(=O)OC[C@]1(O)[C@H]2[C@H](OC(=O)CC(C)C)OC=C(CO[C@@H]3O[C@H](CO)[C@@H](O)[C@H](O)[C@H]3O)[C@H]2C[C@@H]1O` as the molecule, how does the Potency read?
Answer: inactive

Question: For `O=C(O[C@H]1[C@@H]2C=CO[C@@H](O[C@@H]3O[C@H](CO)[C@@H](O)[C@H](O)[C@H]3O)[C@@H]2[C@@]2(CO)O[C@@H]12)c1ccc(O)c(O)c1`, which Potency is on record?
Answer: inactive

Question: Which Potency does the source give for `CC(C)C(=O)c1cn(CC(=O)COc2ccc(Oc3ccccc3)cc2)c2ccc(C(=O)O)cc12` here?
Answer: inactive

Question: For `C[C@@H]1O[C@@H](O[C@H]2[C@H](O[C@H]3[C@H](O[C@H]4CC[C@@]5(CO)C(CC[C@]6(C)C5CC=C5C7CC(C)(C)C[C@@H](O)[C@]7(C)CC[C@]56C)C4(C)C)O[C@H](C(=O)O)[C@@H](O)[C@@H]3O)OC[C@@H](O)[C@@H]2O)[C@H](O)[C@H](O)[C@H]1O` (stereo partly drawn), which outcome is on record?
Answer: inactive [at 9.29 µM]

Question: For `C=C1CC/C=C(/CO)C(=O)C[C@@H]2[C@@H]1CC2(C)C`, which Potency is on record?
Answer: inactive

Question: With `C/C=C/C1=CC2=C(CO1)C(=O)[C@](C)(O)[C@H](OC(=O)c1c(O)cc(OC)c(O)c1C)C2` as the molecule, how does the Potency read?
Answer: inactive

Question: With `C=C1[C@H]2[C@H](O[C@@H]3O[C@H](COC(=O)/C=C/c4cc(OC)c(O)c(OC)c4)[C@@H](O)[C@H](O)[C@H]3O)OC=C(C(=O)O)[C@H]2C[C@@H]1O` as the molecule, how does the Potency read?
Answer: inactive

Question: With `CC1OC(O[C@H]2[C@@H](O)C[C@@]3(C)C([C@H](O)C[C@]4(C)C3CC=C3C5CC(C)(C)CC[C@]5(C(=O)OC5OC(CO)C(O)C(O)C5OC5OCC(OC6OCC(OC7OCC(O)C(O)C7O)C(O)C6O)C(OC6OCC(O)(CO)C6O)C5O)CC[C@]34C)[C@]2(C)CO)C(O)C(O)C1O` (stereo partly drawn) as the molecule, how does the activity change, negative = cytotoxicity read?
Answer: 1.18% [at 9.29 µM] (inactive)

Question: For `Cc1cc(O)cc(Oc2cc(C)c(C(=O)O)c(O)c2)c1`, which Potency is on record?
Answer: inactive

Question: With `CC1CC(O)C2(C)C(C(=O)O)=CCCC2C1(C)CCc1ccoc1` (stereo not drawn) as the molecule, how does the Potency read?
Answer: inactive

Question: With `CC1OC(OC2C(C)OC(OC3C(OC(=O)/C=C/c4ccc(O)cc4)C(CO)OC(OC4(COC(=O)/C=C/c5ccc(O)cc5)OC(CO)C(O)C4O)C3OC3OCC(O)(CO)C3O)C(O)C2O)C(O)C(O)C1O` (stereo not drawn) as the molecule, how does the activity change, negative = cytotoxicity read?
Answer: 9.5% [at 9.29 µM] (inactive)

Question: With `C[C@H](CCC(=O)O)[C@H]1CC[C@H]2[C@@H]3[C@H](O)C[C@@H]4C[C@H](O)CC[C@]4(C)[C@H]3CC[C@]12C` as the molecule, how does the Potency read?
Answer: inactive

Question: Which Potency does the source give for `COc1ccccc1CC(C(=O)O)N(C)C(=O)c1ccccc1` (stereo not drawn) here?
Answer: inactive

Question: Which Potency does the source give for `CC/C=C/CC1=C(CCCCCCCC(=O)O)CCC1=O` here?
Answer: inactive

Question: Which Potency does the source give for `CCn1nnnc1NCc1ccc(C(C)C)cc1` here?
Answer: inactive
